In the library only some 8% were active in any assay of this set; here they are far more common.
MCF10A rerep = DNA re-replication induction in MCF 10a cells; MCF 10A DNA re-replication, Hoechst nuclear intensity, 48 h; 2.9% of 350,000 active; Potency, µM (series often up to 46.1 µM), for the others: at the highest dose activity, positive = re-replication, usual class: activators; further: % of control where 0% means no effect; nearly all actives have a fitted effect of over 50% in size
HT1080 IDH1KD tx = kills HT-1080 cells with IDH1 knockdown; 2% of 360,000 active; HT-1080 IDH1 knockdown viability, ATP luminescence, 48 h; Potency, µM (titrated, usually from 46.1 µM), inactives show at the top dose activity, negative = toxicity, hits mostly cytotoxic; AID 686971;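 further: 0% = DMSO wells and -100% = cell-free medium wells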
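Assay cells: HT-1080 with IDH1 knockdown, 750 per well, RPMI/5% FBS. Exposure: 48 h at 37 °C following 2 h pre-incubation. Read: CellTiter-Glo luminescence; fitted concentration-response, curve class assigned.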
HT1080NT lethal = kills 2HG-producing HT-1080-NT fibrosarcoma cells; Potency, µM (series often up to 46.1 µM), for inactives: at the highest dose activity, negative = less viability, most hits filed as cytotoxic; HT-1080-NT fibrosarcoma viability, CellTiter-Glo ATP luminescence, 48 h; 1.6% of 360,000 active;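 further: NT is the 2HG producing partner of a matched IDH1 knockdown line; 0% = DMSO-treated cells and -100% = media-only wells without cells; nearly all actives have a fitted effect of over 55% in size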
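Luminescent CellTiter-Glo readout after 48 hours of compound exposure at 37 degrees C defined viability of HT-1080-NT cells. Activity was normalized to DMSO wells and cell-free media wells; concentration-response curves were fitted and assigned curve classes.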
KB-3-1 cytotox = KB-3-1 parental cell cytotoxicity | KB-3-1 viability, CellTiter-Glo ATP luminescence, 72 h | 1.4% of 400,000 active | Potency, µM (highest dose often 46.1 µM), actives largely listed as cytotoxic; further: on the % scale 0 is the no-effect control and ±100 the full control effect; nearly all actives have a fitted effect of over 60% in size
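72 h, 37 °C compound treatment of KB-3-1 parental cells; CellTiter-Glo added, 10 min, luminescence read. Data corrected against DMSO-only plates and normalized before curve fitting.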
KB-V1 cytotox = kills drug-selected multidrug resistant KB-V1 cells; KB-V1 MDR cells viability, CellTiter-Glo, 72 h; Potency, µM (doses to about 46.1 µM), hits mostly cytotoxic; 3.4% of 400,000 active; AID 1347076; further: on the % scale 0 is the no-effect control and ±100 the full control effect; nearly all actives have a fitted effect of over 60% in size
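qHTS viability screen in drug-selected KB-V1 MDR cells: 72 h compound treatment at 37 degrees C, ATP luminescence end point.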
SW480 rereplic = DNA re-replication induction in SW480 cells. Potency, µM (highest dose often 46.1 µM), inactives show top-dose re-replication activation, most hits filed as activators. SW480 DNA re-replication, Hoechst DNA content imaging, 48 h. 1.8% of 340,000 active; further: % of control where 0% means no effect; nearly all actives have a fitted effect of over 55% in size
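250 cells/well; 23 nL cpd via pin tool; 48 hr, 37 C, 5% CO2; Hoechst 40 min; imager read of total nuclear intensity, ex 405/em 500-530 nm.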
* marks the source's active call; other numbers are inactive results; i = inactive; ? = inconclusive; . = no result shown; ! = repeats disagree; [ ] = remark or other dose. The call rests on the fitted dose curve; in most records, active means well fitted curve in the direction sought with a large enough effect; inconclusive means small, poorly fitted or top-dose-only effect, or another doubt; inactive means no such curve, though single readings can be large; an effect the other way counts as inactive or inconclusive. Potency means the concentration at half of the fitted maximal effect.

SMILES | MCF10A rerep | HT1080 IDH1KD tx | HT1080NT lethal | KB-3-1 cytotox | KB-V1 cytotox | SW480 rereplic
COc1ccccc1/C=C/c1nc(S(=O)(=O)c2ccccc2)c(N2CCC(C(N)=O)CC2)o1 | ? | -7% | 2% | i | i | 18µM*
O=C(Cc1cccs1)NNC(=S)NCc1ccco1 | 3% | 11% | 21% | i | i | 3%
COC(=O)C1=C(C)NC2=C(C(=O)CCC2)C1c1cn(Cc2ccc(Cl)cc2Cl)nc1-c1ccccc1 (centres undefined) | ? | ? | -27% | ? | ? | ?
Cc1cccc(Nc2nc(-c3c(C)nc4ccccn34)cs2)c1 | -3% | ? | ? | ? | 7.3µM* | ?
CCOC(=O)N1CCN(C(=O)c2sc3nc(-c4ccc(F)cc4)cn3c2C)CC1 | 2% | 7% | 5% | i | 7.3µM* | -5%
COc1cc(/C=C(/C#N)c2ccccc2)ccc1Oc1ccc([N+](=O)[O-])cn1 | 19% | -8% | ? | i | 18µM* | 4%
CCCc1cc(NCC2CCCO2)n2c(nc3ccccc32)c1C#N (centres undefined) | 16µM* | -19% | -4% | i | ? | ?
Nc1ccc2nc(N3CCOCC3)sc2c1 | -1% | -1% | -5% | i | i | 0%
CCOC(=O)c1ccc(NS(=O)(=O)c2ccc3c(c2)CCN3C(=O)CC)cc1 | . | . | . | i | i | .
CC(C)c1ccc(O)c(NC(=S)NC(=O)c2cccnc2)c1 | ? | ? | ? | i | ? | 1%
Nc1[nH][nH]c(=O)c1N=Nc1cccc(Cl)c1 | -49% | -18% | -4% | i | ? | -21%
CCOc1ccc(NC(=O)C2CCCN(c3nn4cc(-c5ccc(OC)cc5)nc4s3)C2)cc1 (centres undefined) | . | . | . | i | i | .
Cc1cc(/C=N/NC(=O)c2cccc(F)c2)c(C)n1-c1ccccc1 | 18µM* | -28% | -29% | i | i | 4%
COC(=O)c1ccccc1NC(=O)CSc1nnc2cc(C)c3cc(C)cc(C)c3n12 | . | . | . | i | i | .
O=C1C(Cc2ccccc2)Nc2ncnc(N3CCc4ccccc4C3)c2N1Cc1ccc(Cl)cc1 (centres undefined) | 23µM* | ? | ? | i | 26µM* | ?
N#CCC(=O)Nc1sc2c(c1C(N)=O)CCCC2 | 23µM* | 10% | 17% | i | i | -1%
Cc1cc2c(n1-c1ccc(C(=O)NCC(C)c3ccccc3)cc1)CCCC2 (centres undefined) | . | . | . | i | ? | .
Nc1ccc(Oc2ccc([N+](=O)[O-])cc2[N+](=O)[O-])cc1 | 3% | ? | -15% | i | i | 9%
COC(=O)c1ccc(Nc2cc(C)nc3ccc(C)cc23)cc1 | 18µM* | 23µM* | 21µM* | 6.5µM* | ? | 18µM*
O=C(CN1C(=O)c2ccccc2C1=O)c1ccccc1 | -12% | 18% | 15% | i | i | -4%
COC(=O)c1ccc(Cl)c(NS(=O)(=O)c2ccc3c(c2)OCCO3)c1 | ? | 4.6µM* | ? | 5.8µM* | 9.2µM* | 18µM*
Cc1cc(N2CCCC2)ccc1/C=C1/C(=O)N(C)C(=S)N1C | 3% | -18% | ? | ? | ? | 15µM*
C=CCn1c(=O)c(C(=O)Nc2ccc(C)cn2)c(O)c2ccccc21 | -3% | 11% | 5% | ? | 6.5µM* | 0%
COc1cc2nc(C3CCC3)n(NC(=O)C3CCC3)c(=O)c2cc1OC | -4% | 10% | 12% | i | i | -3%
COc1ccc(C2NC(=O)NC3=C2CCc2ccccc23)cc1 (centres undefined) | ? | 18µM* | 15µM* | 18µM* | 13µM* | ?
SMILES | MCF10A rerep | HT1080 IDH1KD tx | HT1080NT lethal | KB-3-1 cytotox | KB-V1 cytotox | SW480 rereplic
COc1ccc(-c2csc(N(CC(C)C)C(=O)c3ccco3)n2)cc1 | 18µM* | -27% | -13% | i | i | ?
COc1ccc([C@@]23Oc4cc(OC)cc(OC)c4[C@]2(O)[C@H](O)[C@H](C(=O)N(C)C)[C@H]3c2ccccc2)cc1 | ? | 0.16µM* | ? | ? | ? | ?
N#CC1=C(SCC(=O)NC2CCCCC2)NC(=O)CC1c1ccco1 (centres undefined) | ? | 9% | 5% | 15µM* | i | 22%
CC(=O)N1CCN(Cc2nc3cc([N+](=O)[O-])ccc3n2C)CC1 | 0% | 3% | 1% | i | i | 2.9µM*
CN(C)c1ccc(C=Cc2ccnc3ccccc23)cc1N | . | ? | 23µM* | ? | i | .
CCc1nnc(NS(=O)(=O)c2ccc(N/C=C/C(=O)c3ccc(C)cc3)cc2)s1 | 18µM* | -7% | -7% | i | i | -12%
CC(=O)N(C(C)=O)c1ncnc2c1c(-c1ccc(Cl)cc1)nn2C(C)(C)C | ? | 15µM* | ? | ? | ? | 16%
O=C(C[n+]1cccc(Br)c1)c1ccc2c(c1)CCCC2 | . | . | . | ? | i | .
O=c1c2c3c(sc2n(CCN2CCCCC2)c(=O)n1Cc1ccco1)CCCCC3 | 13µM* | ? | ? | i | ? | ?
COc1ccc(-n2cc(CN(C)CCO)c(-c3cccc(F)c3)n2)cc1 | -3% | 0% | 0% | i | i | -6%
O=C(c1c(F)cccc1F)N1CCCC(c2nc(-c3ccc(Cl)cc3)no2)C1 (centres undefined) | ? | -19% | -25% | 18µM* | ? | -10%
O=C(NCCc1c[nH]c2ccccc12)C1CCC(Cn2c(=S)[nH]c3ccccc3c2=O)CC1 (centres undefined) | ? | ? | -24% | ? | 15µM* | 9%
CCc1ccc(NCc2cc3cc4c(cc3n(CC(=O)Nc3ccc(Cl)cc3)c2=O)OCO4)cc1 | . | . | . | ? | i | .
N#Cc1cn(Cc2cccc(Cl)c2)c2ccccc12 | ? | -15% | -5% | i | i | 6%
CCCN1CCC(=O)N(CCSc2ccc(C)cc2)CC1 | -13% | 6% | 0% | ? | i | 2%
CC1(C)Cc2c(c(-c3ccco3)nc3sc4c(NCC5CCCO5)ncnc4c23)CO1 (centres undefined) | 23µM* | ? | ? | ? | ? | ?
COc1ccc(S(=O)(=O)N2CCCCCC2)cc1C(=O)N(C)CC(=O)Nc1ccc(F)cc1 | 8% | 0% | -6% | i | i | -349%
CC(C)c1ccc(NC(=O)CCc2ccccc2)cc1 | 8.2µM* | 5.8µM* | ? | ? | 7.3µM* | ?
COc1ccc(C(CC(=O)Nc2ccc(C)cn2)N2Cc3ccccc3C2=O)cc1OC (centres undefined) | . | . | . | i | i | .
CCC1CCCCN1C(=O)c1cc(-c2ccc(Cl)c(Cl)c2)on1 (centres undefined) | ? | -18% | 11% | i | 21µM* | 5%
CC(=O)C1=C(C)NC(SCC(=O)c2ccc(Cl)cc2)=C(C#N)C1CC(C)C (centres undefined) | ? | 6% | 21% | i | 21µM* | 6%
COc1cc(C(=O)NCC(=O)N/N=C/c2ccccn2)cc(OC)c1OC | -2% | 14% | 12% | i | i | -7%

Compound activity as filed in PubChem.
